Counter-ions that a name gives are not always drawn.
system: U2932 TK216-resistant clone 3; assay: cell proliferation relative to vehicle (% of vehicle); higher = less growth inhibition; conditions: 500 nM; 72 h
In short: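 Parental U2932 cells (ABC-DLBCL) and two clones made resistant to an ETS-targeting agent by almost a year of repeated exposure were treated for 72 h with 348 targeted inhibitors at 500 nM or 50 nM. MTT was then applied for 4 h, the reaction was stopped with 25% SDS, and absorbance was measured on a Cytation 3. Values express proliferation as percent of proliferating cells compared with DMSO vehicle.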

Going from `O=C(O)C1(C(=O)O)CCC1.[NH2-].[NH2-].[Pt+2]` [Carboplatin] to `C[C@]12CCC(=O)C=C1CC[C@@H]1[C@@H]2[C@@H](O)C[C@@]2(C)[C@H]1CC[C@]2(O)C(=O)CO` [Hydrocortisone], the cell proliferation falls from 99.1 to 85.1.

First: C[C@]1(O)C[C@@H](c2nc(-c3ccc4ccc(-c5ccccc5)nc4c3)c3c(N)nccn32)C1 [OSI-906 (Linsitinib)]
Second: O=C(O)c1ccc(-c2c[nH]c3ncc(-c4ccccc4)cc23)cc1C1CCCC1
The cell proliferation of the first is lower: 99.4 for the first, 105 for the second.

First: CN(C)CC[C@H](CSc1ccccc1)Nc1ccc(S(=O)(=O)NC(=O)c2ccc(N3CCN(Cc4ccccc4-c4ccc(Cl)cc4)CC3)cc2)cc1[N+](=O)[O-]
Second: COc1ccc2c(Oc3ccc(NC(=O)c4c(C)n(CC(C)(C)O)n(-c5ccccc5)c4=O)nc3)ccnc2c1
The cell proliferation of the first is lower: 37.4 for the first, 97.4 for the second.

Going from `O=C(O)c1ccc(Nc2ncc3c(n2)-c2ccc(Cl)cc2C(c2c(F)cccc2F)=NC3)cc1` to `Oc1ccc(Nc2nc(-c3ccc(Cl)cc3)cs2)cc1`, the cell proliferation rises from 86.2 to 103.

Going from `CNC(=O)c1cccc(-c2ccc3c(N4CCOC[C@@H]4C)nc(N4CCOC[C@@H]4C)nc3n2)c1` to `C[C@@H]1CN(CC(=O)Nc2ccc3c(c2)Cc2cccc(-c4cc(=O)cc(N5CCOCC5)o4)c2S3)C[C@H](C)O1`, the cell proliferation rises from 55.6 to 97.

Going from `Cc1cnc(-c2cnc(NCCNc3ccc(C#N)cn3)nc2-c2ccc(Cl)cc2Cl)[nH]1` to `Cc1csc(-c2nnc(Nc3ccc(Oc4ncccc4-c4ccnc(N)n4)cc3)c3ccccc23)c1`, the cell proliferation falls from 96.8 to 78.

Going from `CCOC(=O)C1=C(N)Oc2ccc(Br)cc2C1C(C#N)C(=O)OCC` (centres undefined) to `CN(C)Cc1c(C(=O)NCCOc2ccc(C(=O)NO)cc2)oc2ccccc12`, the cell proliferation falls from 100 to 47.6.

Compared with `CN(NC(=O)CC(=O)NN(C)C(=S)c1ccccc1)C(=S)c1ccccc1` [Elesclomol (STA-4783)], `O=c1sn(-c2cccc3ccccc23)c(=O)n1Cc1ccccc1` [Tideglusib] is higher in cell proliferation: -3.67 for the first, 101 for the second.

First: CCc1ccc(/C=C2/SC(=S)NC2=O)cc1
Second: C[C@@H]1CC(=O)c2c(ccc3c2C(=O)c2cccc(O)c2C3=O)C1
The cell proliferation of the first is higher: 99.4 for the first, 92.5 for the second.

Going from `O=c1[nH]cc(F)c(=O)[nH]1` [Fluorouracil (5-Fluoracil, 5-FU)] to `Cn1nnc2c(C(N)=O)ncn2c1=O` [Temozolomide], the cell proliferation falls from 106 to 100.

Compared with `C[C@@H](N)[C@H]1CC[C@H](C(=O)Nc2ccncc2)CC1`, `CN[C@@H](C)C(=O)N[C@H](C(=O)N1CCC[C@H]1C(=O)Nc1snnc1-c1ccccc1)C1CCCCC1` is higher in cell proliferation: 103 for the first, 107 for the second.

Compared with `C[C@@H](Oc1cc(-n2cnc3ccc(CN4CCN(C)CC4)cc32)sc1C(N)=O)c1ccccc1C(F)(F)F`, `CCc1cncnc1N1CCN(Cc2nc3ccc(C(F)(F)F)cc3[nH]2)CC1` is higher in cell proliferation: 14.8 for the first, 100 for the second.

Compared with `COc1cc(CCc2cc(NC(=O)c3ccc(N4CC(C)NC(C)C4)cc3)n[nH]2)cc(OC)c1` (centres undefined), `COC(=O)c1ccc([C@H]2c3[nH]c4ccccc4c3C[C@H](C(=O)OC)N2C(=O)CCl)cc1` is lower in cell proliferation: 102 for the first, -4.49 for the second.

Going from `CO[C@H]1/C=C\C=C(/C)C(=O)NC2=CC(=O)C(NCCN(C)C)=C(C[C@@H](C)C[C@H](OC)[C@H](O)[C@@H](C)/C=C(\C)[C@@H]1OC(N)=O)C2=O` [17-DMAG (Alvespimycin) HCl] to `COc1ccc(C2=N[C@@H](c3ccc(Cl)cc3)[C@@H](c3ccc(Cl)cc3)N2C(=O)N2CCNC(=O)C2)c(OC(C)C)c1` [Nutlin-3], the cell proliferation rises from 17 to 103.

Going from `Cc1c(NC(=O)OC[C@@H]2COCCN2)cn2ncnc(Nc3ccc4c(cnn4Cc4cccc(F)c4)c3)c12` to `C=CCn1c(=O)c2cnc(Nc3ccc(N4CCN(C)CC4)cc3)nc2n1-c1cccc(C(C)(C)O)n1`, the cell proliferation falls from 71.9 to 38.7.

First: C=C1/C(=C\C=C2/CCC[C@]3(C)[C@@H]([C@H](C)/C=C/[C@H](C)C(C)C)CC[C@@H]23)C[C@@H](O)C[C@@H]1O [Doxercalciferol]
Second: Cc1[nH]c(/C=C2\C(=O)Nc3ccc(S(=O)(=O)Cc4c(Cl)cccc4Cl)cc32)c(C)c1C(=O)N1CCC[C@@H]1CN1CCCC1
The cell proliferation of the first is higher: 103 for the first, 90.5 for the second.

Going from `Nc1nc(N)c2nc(-c3cccc(O)c3)c(-c3cccc(O)c3)nc2n1` to `O=c1c(O)c(-c2ccc(O)c(O)c2)oc2cc(O)cc(O)c12` [Quercetin], the cell proliferation rises from 96.6 to 106.

Compared with `COc1cc2c(Oc3ccc4[nH]c(C)cc4c3F)ncnc2cc1OCCCN1CCCC1` [Cediranib (AZD2171)], `COc1cc(Nc2c(C#N)cnc3cc(OCCCN4CCN(C)CC4)c(OC)cc23)c(Cl)cc1Cl` [Bosutinib (SKI-606)] is lower in cell proliferation: 83 for the first, 63.3 for the second.

Compared with `CN(C)c1nc(N(C)C)nc(N(C)C)n1` [Altretamine], `CCCCc1nc2cc(/C=C/C(=O)NO)ccc2n1CCN(CC)CC` [Pracinostat (SB939)] is lower in cell proliferation: 96.6 for the first, 64.4 for the second.

In the case of `COc1ccccc1OCC(O)CN1CCN(CC(=O)Nc2c(C)cccc2C)CC1` (centres undefined) [Ranolazine], the cell proliferation is reported as 101.
